From PubChem
Only some compounds are listed: those with a hit (about 3.5% of all), similar ones and a draw of the others.
Autofluor counter: flagged as autofluorescent in microsphere protease counterscreen | compound autofluorescence counterscreen, microsphere flow cytometry; active compounds read high | 360,000 compounds, 3.1% hits | fluorescence intensity (test concentration not listed); in the data active = fluorescence intensity above about 16000; inconclusive = no clear call, values can overlap the other calls
BoNT F protease: BoNT/F light chain protease inhibitors, primary screen, biochemical, flow cytometry, MLPCN library; inhibition, % at 10 µM; Botulinum neurotoxin type F light chain protease (Clostridium botulinum); AID 588497, 2011; Multiplex microsphere protease cleavage assay; 360,000 compounds, 0.22% hits; in the data active = inhibition above about 35%, passing the limit was not always enough; inconclusive = no clear call, values can overlap the other calls; also: plate controls were buffer without enzyme for full effect and enzyme alone for no effect
BoNT A protease: BoNT/A light chain protease inhibitors, primary screen, biochemical, flow cytometry, MLPCN library | inhibition, % at 10 µM | multiplex microsphere protease substrate cleavage | 360,000 compounds, 0.17% hits | Botulinum neurotoxin type A light chain protease (Clostridium botulinum A str. ATCC 3502) | AID 588499, 2011; also: plate controls were buffer without enzyme for full effect and enzyme alone for no effect
Anthrax LF prot: Bacillus anthracis LF protease inhibitors, primary screen, biochemical, multiplex microsphere, MLPCN library; Lethal factor (Bacillus anthracis), P15917; multiplex microsphere protease cleavage assay; inhibition, % at 10 µM; 360,000 compounds, 0.12% hits; AID 588501, 2011; also: plate controls were buffer without enzyme for full effect and enzyme alone for no effect
3CLpro inhibitor: SARS-CoV 3CLpro protease inhibitors, primary screen, biochemical, quenched FRET. recombinant SARS-CoV 3CLpro, quenched FRET peptide cleavage. AID 1706, 2009. 290,000 compounds, 0.14% hits. inhibition, % at 6 µM. Replicase polyprotein 1ab (Severe acute respiratory syndrome coronavirus), P0C6X7; in the data active = inhibition above about 12%
Numbers without * were called inactive; ? = inconclusive; . = not tested or not shown. Rule as the data show it, unless noted: active = inhibition above about 30%; inconclusive = no clear call, values can overlap the other calls; inactive = below that.

SMILES	Autofluor counter	BoNT F protease	BoNT A protease	Anthrax LF prot	3CLpro inhibitor
CC(c1cccs1)N(C(=O)Nc1ccccc1)C1CCCCC1 (centres undefined)	21824*	3	1	0	-2
CC(=NNC(=O)c1ccc(NS(=O)(=O)c2ccc(Br)cc2)cc1)c1cccnc1	3451	-4	0	-2	.
CCOC(=O)CSc1nnc(-c2ccc(NS(=O)(=O)c3ccc(C)cc3)cc2)o1	20276*	-1	0	-2	1
CC(=O)CSc1nsc(SCC(C)=O)c1C#N	3429	-13	7	9	0
CC1([N+](=O)[O-])COP(=O)(Nc2cccc(Br)c2)OC1 (centres undefined)	16672*	25	2	1	.
Cc1cccn2c(=O)c3c(nc12)N1CCc2ccccc2C1C1(C3)C(=O)NC(=O)N(C)C1=O (centres undefined)	19729*	0	1	-3	1
O=C1CSC(c2ccccn2)N1c1ccccc1 (centres undefined)	21482*	6	2	0	-1
Cc1n[nH]c(C)c1C(=O)CC1(O)C(=O)N(Cc2ccccc2)c2ccc(Br)cc21 (centres undefined)	22972*	-1	1	1	5
O=C1COc2ccc(-c3csc(=Nc4ccc(OC(F)F)cc4)n3CC3CCCO3)cc2N1 (centres undefined)	18135*	4	4	-11	-1
O=C1C(Cl)=C(NCCc2ccccc2)C(=O)N1CCc1ccccc1	4587	-8	1	-3	3
N#C/C(=C\c1cn(CC(=O)O)c2ccccc12)C(=O)NCc1ccccc1	.	.	.	.	-6
Cc1ccc2c(c1)N(C(C)C(=O)NCCc1ccccc1)C(=O)CO2 (centres undefined)	20536*	-3	?	-1	-1
CC(C)N(C(=O)Cn1c(SCC(=O)Nc2nccs2)nc2ccccc21)C(C)C	9243	-2	0	10	-2
COc1ccc2c(c1)CCc1c(C(=O)NCCCn3ccnc3)noc1-2	22596*	0	1	-2	-7
Cc1c(C(=O)N2CCN(c3ccccc3F)CC2)sc2nc(-c3ccccc3)cn12	21586*	0	?	-8	-2
CCc1ccc(C=NC23CN4CN(CN(C4)C2)C3)s1	16887*	-7	?	-1	-4
CCCNC(=O)c1ccc(N2CCC3(CC2)CC(c2cccc(Br)c2)=NO3)c(N)c1	3857	-17	0	-3	.
CC1CCc2sc(C(=O)NC(C)C3CCCO3)cc2C1 (centres undefined)	5150	-2	0	-3	-3
COc1ccccc1N1CCN(C(=O)CSc2ccc3c(C)cc(C)nc3n2)CC1	3695	-17	2	-9	2
Cc1cccc(C)c1NC(=O)c1cc2c(=O)c3ccccc3oc2nc1C(F)(F)F	11142	-10	-4	1	0
CCC(CC)C(=O)Nc1cccc(C(=O)NCCc2ccc(S(N)(=O)=O)cc2)c1	23028*	0	-1	1	-1
NS(=O)(=O)c1ccc(CCNC(=O)[C@@H]2CCCN2S(=O)(=O)c2ccccc2F)cc1	5880	-7	0	-9	-5
Cc1ccc2nc(NC(=O)Cc3cccs3)sc2c1	21273*	-6	-4	0	1
COc1ccc2c(=O)c3c(=O)n(Cc4ccco4)c(-c4ccco4)nc3oc2c1	8037	-2	0	-4	4
COc1ccc(-c2nc3oc4cc(OC)ccc4c(=O)c3c(=O)n2Cc2ccco2)cc1	20811*	-1	0	-1	-5
SMILES	Autofluor counter	BoNT F protease	BoNT A protease	Anthrax LF prot	3CLpro inhibitor
COc1ccc(CC(=O)Nn2c(-c3ccccc3)nc3ccccc3c2=O)cc1	1996	-13	-1	1	3
CC(=NNC(=S)N1CCN(C2CCCCCC2)CC1)c1ccccn1	4342	74*	82*	92*	.
Cc1cc(NS(=O)(=O)c2ccc(NC(=O)CNS(=O)(=O)c3ccccc3)cc2)nc(C)n1	2895	-4	0	3	.
CCc1ccc(NC(=O)N(C2CCCCC2)C(C)c2cccnc2)cc1 (centres undefined)	20168*	-2	-2	0	3
Cc1cc2nc(C3CCCN(C(=O)NCc4ccccc4)C3)[nH]c2cc1C (centres undefined)	4171	10	0	-2	1
COc1ccc(/C=C/C(=O)OCC(=O)c2cc(C)ccc2C)cc1	3422	-4	-1	-5	.
COC(=O)c1cc2ccccc2n1Cc1ccc(Cl)nc1	2889	4	-1	2	-2
Cc1ccc(S(=O)(=O)N2CCC(C(=O)NCCCN3CCCCCC3)CC2)cc1	24422*	-10	2	-2	2
O=C(CSc1nnc(-c2ccc(Cl)cc2)n1-c1ccccc1)N/N=C/c1ccccc1C(=O)O	4314	41*	4	-2	2
COC(=O)c1sc2ncccc2c1OCc1cccc(Cl)c1	6164	-2	-1	-9	-5
COc1cccc(NC(=O)NCCCCc2ccccc2)c1	?	10	0	-3	1
O=C(NC1CC1)c1cccc2c1C(=O)c1ccc(N3CCC(Cc4ccccc4)CC3)cc1S2(=O)=O	4605	16	11	16	.
Cc1cc(C)c(S(=O)(=O)N2CCN(c3ccc([N+](=O)[O-])c(NCC4CCCO4)c3)CC2)c(C)c1 (centres undefined)	8601	8	1	0	-4
COc1ccc(CN2C(=O)c3cccnc3C2Nc2cc(Cl)ccc2OC)cc1 (centres undefined)	21495*	-10	-1	-4	1
O=C(c1ccco1)N1CCN(c2ccc(F)cc2)CC1	2321	-2	0	0	0
Cc1ccc(N2C(=O)c3ccccc3C2=O)cc1	4243	3	0	-1	3
CCOC(=O)N1CCN(S(=O)(=O)c2ccc(OC)c(OC)c2)CC1	25529*	-7	-3	-1	1
Cc1nc(C(C)NC(=O)c2ccc(OC3CCN(Cc4ccccn4)CC3)cc2)c(C)s1 (centres undefined)	4921	-2	0	2	0
CN(C(=O)c1c[nH]c(=O)cc1C(F)(F)F)c1ccc(Cl)cc1	4545	-2	0	1	0
CC1CN(S(=O)(=O)N(C)C)CCN1S(=O)(=O)N(C)C (centres undefined)	19855*	1	1	0	1
CCOC(=O)c1c(-c2ccc(C)o2)csc1NC(=S)NC(=O)c1ccccc1Br	16268*	-4	0	-8	-3
O=C(O)c1ccc2nc(C(F)(F)F)[nH]c2c1	21497*	-5	?	0	-6
COc1ccc(CCNC(=O)CN(c2ccccc2OC)S(=O)(=O)c2ccc(C)cc2)cc1	?	-2	3	-2	-3
Cc1ccc(-c2noc(CN(C(=O)C(c3ccccc3)c3ccccc3)C(C)C)n2)cc1	23813*	-7	-2	-4	5
CCn1c(SCC(=O)Nc2nc3ccc(OC)cc3s2)nc2c1c(=O)n(C)c(=O)n2C	21795*	4	5	-5	3
